The values that follow come from PubChem BioAssay (NCATS).

“And” between values parts separate entries of the source, which are not always exact repeats. Equal entries are not always repeated. Records with an inconclusive call do not appear. More than one record can exist for a structure, and the calls need not agree. The source made the active and inactive calls. The call rests on the fitted dose curve. Square brackets hold non-standard residues; d marks the D form. Peptide text beside a SMILES is read from it. * marks the point of attachment. Sta = CC(C)C[C@H](N)[C@@H](O)CC(=O)O; Isovaleryl = CC(C)CC(=O)*

Assay [1] is described as follows: Primary qHTS to identify inhibitors of SARS-CoV-2 cell entry (AID 1645846). Further: nearly all actives have a fitted effect of over 45% in size. Further: potency means the concentration at half of the fitted maximal effect. The conditions noted are these: SARS-CoV-2 pseudovirus cell entry assay, luminescence; activity change, negative = inhibition: at 57.1 µM (top of the series) unless noted; series mostly up to 57.1 µM. The method, boiled down:
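Data are normalized to wells receiving SARS-CoV-2-S pseudoparticles and those given bald particles. Entry signal was luciferase luminescence in stable hACE2 Expi293F cells, 48 hr post-infection, after 1 hr compound pretreatment.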
On the technique in general: In qHTS, concentration-response curves come from the screen itself.

The nature of assay [2]: Cytotoxicity counterscreen for inhibitors of SARS-CoV-2 cell entry (AID 1645845). Further: nearly all actives have a fitted effect of over 50% in size. The conditions noted are these: cell viability (SARS-CoV-2 entry assay cells); series mostly up to 57.1 µM. The method, boiled down: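 Expi293F/hACE2 cells seeded overnight; cpd pin-transferred in DMSO, 1 h preincubation, + media, 48 h 37 C 5% CO2; ATPLite 1step luminescence; normalized to cells and no cells.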

Assay [3] can be described thus: VSVG counterscreen qHTS to identify inhibitors of SARS-CoV-2 cell entry (AID 1645847). Further: nearly all actives have a fitted effect of over 65% in size. Further: potency means the concentration at half of the fitted maximal effect. On activity change, negative = inhibition: on the % scale 0 is the no-effect control and ±100 the full control effect. The conditions noted are these: VSV-G pseudotyped particle entry, luciferase; series mostly up to 57.2 µM. The method, boiled down: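 Counterscreen using VSV-G (not spike) pseudotyped MLV particles on ACE2-expressing Expi293F cells after 1 h compound preincubation; infection ran 48 h at 37 °C. Data normalized to VSV-G PP and bald-PP wells.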
For orientation: The purpose of a counterscreen is to sort out artefacts and off-target activity.

Take `CN(C)c1ccc(C(=C2C=CC(=[N+](C)C)C=C2)c2ccc(N(C)C)cc2)cc1`: the Potency in assay [1] was 2.24 µM (active) and 2.51 µM (active). Turning to `NC1(c2ccc(-c3nc4ccn5c(=O)[nH]nc5c4cc3-c3ccccc3)cc2)CCC1`, in assay [1], the Potency was 8.91 µM (active). `CCCCCCCCCCCCCCCCC(C(=O)O)C(O)(CC(=O)O)C(=O)O` (stereo not given): the Potency result in assay [2] and in assay [3] was “inactive” throughout. `CC(C(O)c1ccccc1)N(C)CCOC(c1ccccc1)c1ccccc1` (stereo not given): the Potency entry in assay [2] is “inactive”. The Potency in assay [3] is 21.5 µM (active). In the case of `C#C[C@]1(O)CC[C@H]2[C@@H]3[C@H](C)CC4=C(CCC(=O)C4)[C@H]3CC[C@@]21C`, the Potency result in assay [2] and in assay [1] was “inactive” each time. Also, the activity change, negative = inhibition in assay [1] was -14.1%. Regarding `CC1=C(CC(=O)O)c2cc(F)ccc2/C1=C\c1ccc(S(C)=O)cc1` (stereo not given), the Potency result in assay [1] was “inactive”. Consider `O=C1NC2CCCCN2C12CCN(CCCN1c3ccccc3CCc3ccc(Cl)cc31)CC2` (stereo not given), for which the Potency result in assay [2] is “inactive”. For the same compound, the Potency in assay [3] was 21.5 µM (active). Taken in the same sequence, the figures for `CCCSS/C(CCO)=C(\C)N(C=O)Cc1cnc(C)nc1N` were “inactive” and “inactive”.

`CCOC(=O)C1=C(C)NC(C)=C(C(=O)OCC)C1c1ccccc1/C=C/C(=O)OC(C)(C)C`: the Potency entry in assay [2] was “inactive”. The Potency in assay [1] was 25.1 µM (active); in assay [3], 1.21 µM (active). Consider `CC1=CC(=O)c2ccccc2C1=O`, for which the Potency result in assay [2] is “inactive”. Also, the Potency in assay [3] was 6.81 µM (active). In the case of `O=C(Nc1ccccc1)OCC(CN1CCCCC1)OC(=O)Nc1ccccc1` (stereo not given), the Potency result in assay [2] and in assay [3] was “inactive” each time.

For `CC(=O)OCC(=O)NCCCOc1cccc(CN2CCCCC2)c1`, the Potency entry in assay [1] is “inactive”.

As to `CCCCCCOC(=O)NC(=N)c1ccc(NCc2nc3cc(C(=O)N(CCC(=O)OCC)c4ccccn4)ccc3n2C)cc1`, the Potency result in assay [2] is “inactive”. In assay [1], the Potency was 22.4 µM (active) and the activity change, negative = inhibition was -62%. Also, the Potency in assay [3] is 4.82 µM (active). In the case of `O=C(O)C(=O)Nc1cccc(-c2nn[nH]n2)c1`, the Potency entry in assay [2] is “inactive”. In assay [1], the Potency entry was “inactive” and the activity change, negative = inhibition is -0.181%. Turning to `O=c1[nH]c(=O)n([C@H]2C[C@H](O)[C@@H](CO)O2)cc1C(F)(F)F`, in assay [2], the Potency result was “inactive”. In assay [1], the activity change, negative = inhibition was -93.8%. For the same compound, the Potency in assay [3] was 0.242 µM (active). As for `[O-][n+]1ccccc1SSc1cccc[n+]1[O-]`, the activity change, negative = inhibition in assay [1] was -95.2% [at 27.1 µM]. Regarding `COC(=O)[C@H]1[C@H]2C[C@@H]3c4[nH]c5cc(OC)ccc5c4CCN3C[C@H]2C[C@@H](OC(=O)/C=C/c2ccc(O)c(OC)c2)[C@@H]1OC`, the Potency entry in assay [2] was “inactive”. The results for the Potency in assay [1] and in assay [3] were 12.6 µM (active) and 19.2 µM (active), respectively. As to `CCN(CC)CCOc1ccc(/C(=C(\Cl)c2ccccc2)c2ccccc2)cc1`, the Potency entry in assay [2] was “inactive”. Moreover, in assay [1], the activity change, negative = inhibition came out at 4.38%. In addition, the Potency in assay [3] is 8.57 µM (active). For `CCOC(=O)C(C)(C)Oc1ccc(Cl)cc1`, the Potency entry in assay [2] was “inactive”. For the same compound, the Potency in assay [3] was 12.1 µM (active).

`CC(C)CC(=O)N[C@H](C(=O)N[C@H](C(=O)N[C@@H](CC(C)C)[C@@H](O)CC(=O)N[C@@H](C)C(=O)N[C@@H](CC(C)C)[C@@H](O)CC(=O)O)C(C)C)C(C)C` (Isovaleryl-VV[Sta]A[Sta]-OH): the activity change, negative = inhibition in assay [1] is -12.9%. As for `CC(=O)c1ccc2c(c1)N(CCCN1CCC(CCO)CC1)c1ccccc1S2`, the Potency entry in assay [2] was “inactive”. Besides, the Potency in assay [3] was 7.08 µM (active). In the case of `COCCOC(=O)C1=C(C)NC(C)=C(C(=O)OC/C=C/c2ccccc2)C1c1cccc([N+](=O)[O-])c1` (stereo not given), the Potency result in assay [2] is “inactive”. In addition, the Potency in assay [3] was 21.5 µM (active). Consider `N/C(=N\N=C\c1ccc(Cl)cc1)N/N=C/c1ccc(Cl)cc1`, for which the activity change, negative = inhibition in assay [1] was -80.5%. In the case of `COc1ccc(CCN2CCC(Nc3nc4ccccc4n3Cc3ccc(F)cc3)CC2)cc1`, the Potency in assay [1] was 10 µM (active). Same read-out and setting: the result for `Cc1cc(C2CCCCC2)n(O)c(=O)c1` reads 17.8 µM (active). For the compound `O[C@@H](COc1cccc2ncccc12)CN1CCN(C2c3ccccc3[C@@H]3[C@H](c4ccccc42)C3(F)F)CC1` (stereo not given in full), the Potency in assay [1] is 28.2 µM (active); in assay [3], 0.171 µM (active). Regarding `CN1[C@@H]2CC[C@H]1CC(NC(=O)n1c(=O)[nH]c3ccccc31)C2` (stereo not given in full), in assay [1], the Potency result is “inactive”. On the same count and under the same terms, the result for `Oc1c(Cl)cc(Cl)c(Cl)c1Cc1c(O)c(Cl)cc(Cl)c1Cl` reads 3.16 µM (active); that for `CC[C@H]1CN2CCc3cc(OC)c(OC)cc3[C@@H]2C[C@@H]1C[C@H]1NCCc2cc(OC)c(OC)cc21`, 1.26 µM (active); that for `C1CCC(C(CC2CCCCN2)C2CCCCC2)CC1` (stereo not given), 12.6 µM (active) and 17.8 µM (active).

Turning to `Clc1ccccc1C(c1ccccc1)(c1ccccc1)n1ccnc1`, the Potency in assay [3] is 19.2 µM (active). Regarding `COc1ccc2c(c1)c(CC(=O)OCC(=O)O)c(C)n2C(=O)c1ccc(Cl)cc1`, the Potency entry in assay [1] was “inactive”. `C[C@H](N)[C@H](O)c1cccc(O)c1`: in assay [1], the activity change, negative = inhibition was 1.07%. As to `CCOC(=O)OCC/C(SC(=O)OCC)=C(\C)N(C=O)Cc1cnc(C)nc1N`, the Potency entry in assay [1] was “inactive”. For the compound `COc1ccc(-c2nc3ccc(C4=NNC(=O)CC4C)cc3[nH]2)cc1` (stereo not given), the activity change, negative = inhibition in assay [1] was -33%.
